# BH1578 lux ind = inducers of Vibrio cholerae quorum light production without autoinducers, primary screen, BH1578 luxS cqsA deficient, single point | V. cholerae BH1578 lux reporter, luminescence, 6 h | activation, % at 18.7 µM | actives 0.16% (n = 350,000) | AID 588436, 2011; in the data active = activation mostly above about 9.7%, no sharp cut-off; inconclusive = no clear call, values can overlap the other calls; inactive = mostly below about 3.7%
# Sa ugtP lethal = growth inhibition of ugtP-null S. aureus, primary screen, RN4220 ugtP deletion, OD600. growth inhibition, % (test concentration not listed). actives 0.54% (n = 330,000). 16 h; in the data active = growth inhibition above about 68%
# CCHF vOTU inh-1 = CCHFV vOTU protease inhibitors, primary screen, biochemical, Pep-AMC substrate, fluorescence; Crimean-Congo hemorrhagic fever virus L polyprotein viral ovarian tumor (vOTU) protease …; inhibition, % at 11.5 µM; actives 0.55% (n = 370,000)
# Mtb hypoxia inh = PubChem AID 1159583; M. tuberculosis hypoxia-regulated fluorescent reporter, fluorescence; fluorescence inhibition, % (test concentration not listed); actives 0.1% (n = 300,000); in the data active = fluorescence inhibition mostly above about 23%, no sharp cut-off; inactive = mostly below about 17%
# PfHsp40 yeast = rescue of yeast from PfHsp40 toxicity, primary screen, S. cerevisiae, ATP luminescence; actives 0.68% (n = 340,000); S. cerevisiae expressing PfHsp40, growth rescue; growth rescue, % at 12.5 µM; in the data active = growth rescue above about 28%, passing the limit was not always enough; inconclusive = no clear call, values can overlap the other calls;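 also: yeast W303a lacking pdr1 and pdr3 grown in galactose medium; growth measured after three days at 30 °C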
# RN4220 kill = growth inhibition of S. aureus RN4220, primary screen, OD600 | 16 h | inhibition, % (concentration not given with the values) | actives 0.33% (n = 330,000) | AID 1259311, 2017; in the data active = inhibition above about 85%
# CCHF vOTU inh-2 = CCHFV vOTU protease inhibitors, confirmation, biochemical, Pep-AMC substrate, fluorescence. Recombinant CCHFV vOTU. inhibition, % at 11.5 µM. actives 17% (n = 1,900). AID 686976, 2013. shares compounds with CCHF vOTU inh-1
# Numbers stand for hits; n = inactive; u = inconclusive; x = no result shown. Shown are actives, neighbours in structure and some others; about 1.7% of the full set was active somewhere. Rule as the data show it, unless noted: active = inhibition above about 30%; inactive = the rest.
SMILES,BH1578 lux ind,Sa ugtP lethal,CCHF vOTU inh-1,Mtb hypoxia inh,PfHsp40 yeast,RN4220 kill,CCHF vOTU inh-2
CC(=O)c1sc(NN=Cc2ccc(N(C)C)cc2)nc1C,x,n,x,n,x,n,x
COc1ccc(-c2cc3ccccc3s2)cc1C1C2C=CCC(C)C2C(=O)N1Cc1ccccc1 (stereo not given),x,n,x,n,x,n,x
CCCCCCCCN1C(=O)[C@H](CC(=O)NCc2ccc(OC)c(OC)c2)C[C@@]2(C(=O)OCC)CCCC=C12,x,x,39,x,x,x,n
CCc1ccc([C@@H]2CC=C(C(=O)O)[C@H](c3ccc(C(C)(C)C)cc3)N2S(=O)(=O)c2ccc(C)cc2)cc1,n,n,46.0,x,n,n,n
CCC(C)C(NC(=O)OC1C(=O)c2cc(OC)ccc2OC1c1ccc(OC)c(Br)c1)C(=O)OC (stereo not given),x,n,x,n,x,n,x
CCOC(=O)C1(C)CCCCCN1C(=O)c1ccc(OC)c(C(F)(F)F)c1 (stereo not given),n,x,34.5,x,x,x,n
CCOC(=O)[C@@H]1[C@H]2COc3cc(OC)ccc3[C@@H]2N2C(=O)N(c3ccc(C(F)(F)F)cc3)C(=O)[C@@]12C,n,x,n,x,n,x,x
O=C(N/C(=C/c1cn(-c2ccccc2)nc1-c1ccccc1)C(=O)N1CCOCC1)c1ccccc1,x,n,x,n,x,n,x
Cc1ccc(Cl)cc1N1CCN(C(=O)COc2ccc3c(c2)CCC3)CC1,n,n,30,n,n,n,n
COc1ccc(NC(=O)Nc2ccccc2OC)cc1,n,n,n,n,n,n,x
O=C1C(Cl)=C(NC(=O)c2ccccc2)C(=O)C(Cl)=C1NC(=O)c1ccccc1,n,n,97,n,n,n,n
Nc1ccccc1C(=O)N1CCc2ccccc21,n,n,49,n,n,n,n
O=C1C(NS(=O)(=O)c2cccs2)=C(N2CCOCC2)C(=O)c2ccccc21,n,n,n,n,n,n,x
COC(=O)C1=C(c2ccc(OC)c(OC)c2)CC2CCC1N2C(=O)N1CCOCC1 (stereo not given),x,n,x,n,x,n,x
NC1=C(Cl)C(=O)c2ccc(S(N)(=O)=O)cc2C1=O,n,98,103,x,n,99,99
Cc1ccc(C)c(NC(=O)c2ccccc2O)c1,n,n,n,x,n,n,x
COc1ccc(C(=O)Nc2ccc(O)c3ccccc23)cc1,n,n,30.6,n,n,n,n
CC(=O)OCC(=O)[C@@]1(O)CCC2C3CCC4=CC(=O)C=C[C@]4(C)C3C(O)C[C@@]21C (stereo not given in full),x,n,x,n,x,n,x
Cc1ccc(S(=O)(=O)/N=C2\C=C(Nc3cccc(C(=O)O)c3)C(=O)c3ccccc32)c(C)c1,n,x,114,x,n,x,112
Cn1nc(C(C)(C)C)cc1NC(=O)C1(C)CCN1C(=O)CC(c1ccccc1)c1ccccc1 (stereo not given),n,x,33,x,x,x,n
C[C@@H]1CC[C@@]23COC(=O)C2=CCC[C@@H]3[C@@]1(C)CC/C(=C/CO)CO,n,n,n,x,n,n,x
CCOC(=O)C(=CNc1cc(C)nn1-c1ccc(C)cc1)C(=O)OCC,n,n,29.9,x,n,n,n
CC(=O)N1CCc2c(sc(NC(=O)C3CC3)c2-c2nc3ccccc3s2)C1,n,n,50,n,n,n,n
O=C(O)COc1ccccc1/C=N/Nc1ccc(S(=O)(=O)Nc2ccc(Cl)cc2)cc1[N+](=O)[O-],x,x,37,x,n,x,n
C=CCN1c2ccccc2[C@]23CC(C(=O)OC)N(C(=O)c4ccc(Br)cc4)C2=NC(C(=O)OC)=C(C(=O)OC)C13 (stereo not given in full),x,n,x,n,x,n,x
SMILES,BH1578 lux ind,Sa ugtP lethal,CCHF vOTU inh-1,Mtb hypoxia inh,PfHsp40 yeast,RN4220 kill,CCHF vOTU inh-2
CC[C@]12CCCN3CCc4c(n(c5ccccc45)[C@](O)(C(=O)OC)C1)[C@@H]32,n,x,n,x,n,x,x
COc1cc(C=NNc2ncc(C(F)(F)F)cc2Cl)cc(OC)c1O,x,n,x,n,x,n,x
CC(=C\c1ccccc1)/C=C1/SC(=S)N(C(C(=O)O)C(C)C)C1=O (stereo not given),n,n,32,n,n,n,n
CCc1c(C)nc2c(C)cccc2c1SCCC#N,n,n,32.5,n,n,n,n
COc1ccc(C(=O)/C=C2/C(=O)Nc3ccccc32)cc1OC,n,x,n,x,n,x,x
Nc1ccc2nc(-c3ccc(-c4nc5ccc(N)cc5[nH]4)cc3)[nH]c2c1,x,x,36,x,x,x,n
Cc1cn(C(C(=O)NCCCCCCCCCCC(=O)N2CCNCC2)C(C)O)nn1 (stereo not given),x,n,x,n,x,n,x
O=C(NN=C/C=C/c1ccc2c(c1)OCO2)C(O)c1ccccc1 (stereo not given),x,n,x,n,x,n,x
CSc1ccc(C=NNC(=O)c2ccccc2Cl)cc1,x,n,x,n,x,n,x
CCOc1cc(C=NNC(=O)C(C)Sc2ccccc2)ccc1O (stereo not given),x,n,x,n,x,n,x
COc1cc2c(cc1NCc1ccccn1)oc1ccccc12,n,n,30,x,n,n,n
CCOc1ccc(S(=O)(=O)NC(=O)c2ccccc2)cc1,n,n,n,n,n,n,x
O=C(NCCC1=CCCCC1)c1c(O)nc2ccccn2c1=O,n,n,n,n,n,n,x
Nc1cc2[nH]c(=O)c3ccccc3c2cc1Br,x,x,n,x,n,x,x
Cc1ccc2nc(NC(=O)CSCC(=O)OCC(=O)c3ccccc3)sc2c1,n,n,35.5,n,n,n,n
COc1ccc(C2CC(=O)C=C(c3ccc4c5c(cccc35)CC4)C2)cc1 (stereo not given),x,n,x,n,x,n,x
Oc1ccc(NCc2cccc(OCc3ccc(F)cc3)c2)cc1,n,n,89.0,n,n,n,n
Cc1ccc(C(=O)N2c3ccccc3OCC2C)cc1 (stereo not given),n,n,n,n,n,n,x
CCC(C)(C)c1ccc(OCCCC[n+]2cccc(C)c2)c(C(C)(C)CC)c1,n,x,40.4,x,n,x,n
CCCCn1c(NS(=O)(=O)c2ccccc2)c(C(=O)OCC)c2nc3ccccc3nc21,n,n,34.8,n,n,n,74.1
CCCCCCCCN1C(=O)[C@@H](CC(=O)N2CCN(C(=O)C3CC3)CC2)C[C@@]2(C(=O)OC)C1=C[C@H](C1CCCC1)O[C@@H]2C,x,x,33.0,x,x,x,n
COc1ccc(C=NNC(=O)c2cccc(COCC(F)(F)C(F)F)c2)cc1,x,n,x,n,x,n,x
Cc1ncoc1C(=O)N1CCCC(C(=O)c2ccc(Oc3ccccc3)cc2)C1 (stereo not given),n,n,n,n,n,n,x
CN(C)S(=O)(=O)n1cnc(C2c3c(ncn3Cc3ccccc3)CC3COC(=O)C32)c1 (stereo not given),x,n,x,n,x,n,x
Cc1cc(C(=O)Nc2ccc(N3CCOCC3)cc2)c2ccccc2n1,n,n,n,n,n,n,x
COc1ccc(CN2CCN(Cc3ccccc3C(F)(F)F)CC2)c(OC)c1,n,n,30.1,n,n,n,n

# Screens as filed in PubChem BioAssay.
